Survival data for 89 compounds are collected here from PubChem BioAssay AID463173 (ICCB-Longwood Screening Facility, Harvard Medical School, 2010).

Structures are written as SMILES. Among all 52,000 compounds or so, about 1,700 (3.3%) were called active. The list comes from a sample in which actives are over-represented; it also holds similar structures and randomly drawn compounds. Values without a mark were called inactive. Cut-off read from the data, not from the text of the source: active = survival mostly below about 52% (no sharp cut-off); inactive = mostly above about 56%.

The test relates to Wild type. As to the kind of experiment: growth inhibition of S. aureus wild type versus tarO mutant, primary screen, teichoic acid synthesis inhibitors, RN4220, OD600 (AID 463173). To be noted: S. aureus RN4220 wild type/DeltatarO growth, OD600, 18 h, hits give low values, screened at 18.75 µg/mL (by protocol).
On to `O=C(c1ccc(F)cc1)n1nc(-c2cccnc2)nc1NCc1ccccc1`, for which the survival is 81%.
On to `CC(=O)Nc1ccc(NS(=O)(=O)c2c(C(=O)N3CCCCCC3)c(C)n(C)c2C)cc1`, for which the survival was 65%.
For `CCn1c2c(c(=O)n3ncc(C(=O)Nc4ccc(F)cc4Cl)c13)CN(Cc1ccc(OC)cc1)CC2`, the survival was 14% (active).
To `CCOC(=O)c1cc2occc2n1C(C)C(=O)OCC` (centres undefined) belongs 95%.
The result for `CC1C(=O)Nc2ccc(S(=O)(=O)Nc3ccccc3Br)cc2NC1=O` (centres undefined) reads 89%; that for `CCOC(=O)c1c(NC(C)=O)sc2c1CCC2`, 104%.
As for `COC(=O)c1cc(NC(=O)[C@H](CCS(C)(=O)=O)N2Cc3ccccc3C2=O)cc(C(=O)OC)c1`, the survival was 87%.
To `COc1ccc(CNC(=O)c2ccc(CS(=O)Cc3ccccc3Cl)o2)cc1` (centres undefined) belongs 95%; to `CC1CCN(c2nc3ccccc3nc2SCC(=O)Nc2ccccc2C(C)C)CC1`, -16% (active); to `CCCCC(=O)Oc1ccc2oc(-c3ccc(OC)cc3)cc(=O)c2c1`, 69%.
The result for `Cc1cc2c(cc1S(=O)(=O)NCc1ccc(F)cc1)OCC(=O)N2` reads 82%.
Regarding `Cc1ccccc1CCNC(=O)c1ccc2c(c1)c(C)c(C)n2Cc1ccccc1`, the survival is 124%.
The result for `COc1ccccc1CNC(=O)COCc1cc(-c2ccc3c(c2)OCO3)on1` reads 19%.
To `CCOC(=O)CSc1nc2ccccc2c(=O)n1CCc1ccc(OC)c(OC)c1` belongs 124%.
Turning to `CCOC(=O)c1cnc2ccc(C)cc2c1Nc1ccc(N(CC)CC)cc1`, the survival was -2% (active).
Consider `CC1CCN(S(=O)(=O)c2ccc3nc(N4CCN(c5ccccc5)CC4)ccc3c2)CC1`, for which the survival is 77%.
For the compound `Cc1ccc(NS(=O)(=O)c2ccc(-c3cc(C)no3)cc2)c(C)c1`, the survival was 101%.
Regarding `CCCCn1cnc2cc(NCc3ccccc3Cl)ccc21`, the survival is -16% (active).
For `Cc1cc(C)cc(NS(=O)(=O)c2ccc3c(c2)NC(=O)C(C)S3)c1` (centres undefined), the survival is 12% (active).
As for `CCOc1ccc(-c2cc3c(=O)n(CC(=O)Nc4cc(F)ccc4C)ccn3n2)cc1`, the survival was 68%.
On to `CCC(C)Sc1oc(-c2ccco2)nc1S(=O)(=O)c1ccc(C)cc1` (centres undefined), for which the survival is -12% (active).
As to `N#CC1=C(N)SC(N)=C(C#N)C1c1cc2c(cc1Cl)OCO2`, the survival is 112%.
Regarding `CCOc1ccc(-c2csc(/C(C#N)=C/c3ccc(Br)cc3)n2)cc1`, the survival was 71%.
For the compound `CCOc1cc(C#N)c(NC(=O)c2cccc(S(=O)(=O)N3CCOCC3)c2)cc1OCC`, the survival is 131%.
For the compound `CN(C)C(=O)c1ccc(S(=O)(=O)NCc2ccc(Cl)cc2)s1`, the survival was 123%.
The result for `COc1ccc(-c2nn(-c3ccccc3)cc2C(=O)Nc2ccccc2OC)cc1` reads 3% (active).
`CCc1ccc(-c2cc(C)no2)cc1S(=O)(=O)Nc1ccc(C)cn1`: the survival was 14% (active).
Turning to `CCC(=O)n1c2c(c3ccccc31)Nc1ccccc1N2`, the survival was 105%.
To `CCn1c(CN2CCCCC2)nc2cc(NC(=O)COc3ccc([N+](=O)[O-])cc3)ccc21` belongs 79%.
To `C=CCc1ccccc1OCCSc1nc(-c2ccc(C(C)(C)C)cc2)nc2cc(=O)[nH]n12` belongs 0% (active); to `CCOc1ccccc1-c1nc(=S)[nH][nH]1`, 110%.
To `COc1ccccc1OCCn1c(COc2cc(C)ccc2C)nc2ccccc21` belongs 87%; to `Cc1ccc(CN2C(=O)c3ccccc3CC2(C)C(=O)NC2CCCCC2)cc1` (centres undefined), 84%; to `CCOc1ccc(NC(=O)c2cc3c(C)nn(-c4ccccc4)c3s2)cc1`, 78%.
On to `C=CCn1cc(F)c(=O)n(CC=C)c1=O`, for which the survival was 109%.
To `COc1ccc(NC(=O)CSc2nnc(N)s2)cc1` belongs 73%; to `CCc1ccc(NC(=O)CC2C(=O)N(c3ccccc3)C(=O)N2C(C)C)cc1` (centres undefined), -6% (active); to `CCN(CC)C(=O)N1c2ccccc2Sc2ccccc21`, 108%.
To `O=C(Nc1cccc(C(=O)OCc2cc(=O)n3nc(C4CC4)sc3n2)c1)c1ccc(F)cc1` belongs 81%; to `Cc1ccc2c(c1)N(C(=O)c1ccc(F)cc1)C(C)(C)CC2(C)c1ccccc1` (centres undefined), 43%; to `COC(=O)c1ccccc1NC(=O)c1ccc(COc2ccccc2Cl)o1`, 68%.
The result for `CSc1ncc(C(=O)NCc2ccc(C)cc2)c(C)n1` reads 73%.
On to `COc1ccc(-c2nc3ccccc3n3c(-c4ccc(OC)cc4)c4c(=O)n(C)c(=O)n(C)c4c23)cc1`, for which the survival is 75%.
In the case of `CCc1ccc(C(=O)NC2=NC(c3ccccc3F)CC(=O)N2)cc1` (centres undefined), the survival was 166%.
The result for `COc1ccc(CCNC(=O)CCCn2c(SCC(N)=O)nc3cc4c(cc3c2=O)OCO4)cc1OC` reads 81%; that for `CCOCCc1nn2c(=O)cc(COC(=O)c3ccc(NC(=O)c4ccc(F)cc4)cc3)nc2s1`, 0% (active).
For the compound `Cc1ccc(NS(=O)(=O)c2ccc3c(c2)NC(=O)CCS3)c(Br)c1`, the survival is -3% (active).
The result for `O=C(CSc1nc(=O)[nH]c2c1CCCC2)NCc1ccccc1Cl` reads 135%.
To `O=C(CSc1ncc(-c2ccccc2)[nH]1)Nc1cccc(Br)c1` belongs 13%; to `Cc1cc(C)n2nc(SCC(=O)Nc3cccc(C(F)(F)F)c3)nc2n1`, 56%.
On to `CCn1c(=O)cc(SCC(=O)NCc2ccc(F)cc2Cl)c2ccccc21`, for which the survival is 91%.
To `COc1ccc(NC(=O)c2ccc(CNS(=O)(=O)c3ccc4c(c3)C(C)(C)C(=O)N4C)cc2)cc1` belongs 114%; to `Cc1ccc(Cn2nnc3sc4c(c3c2=O)CCC(C)C4)cc1` (centres undefined), 60%; to `COc1ccc(N2CCN(CC(O)COc3ccc(C)cc3C)CC2)cc1` (centres undefined), 87%.
Consider `Cc1nnc(SCc2nc(-c3ccc(Cl)cc3)no2)n1-c1ccc(F)cc1`, for which the survival is 100%.
With `COC(=O)c1sc(-c2ccccc2)cc1NC(=O)c1cccc(F)c1`, the survival is 87%.
Turning to `Cc1ccc(NC(=O)c2c(C)oc3ncn(CC(C)C)c(=O)c23)nc1`, the survival is 129%.
In the case of `CCn1cc2nc(SCc3ccc(F)cc3)n(CCc3ccccc3)c(=O)c2n1`, the survival is 77%.
On to `CCc1nc2ccccc2n1CCCCOc1ccc(Cl)cc1`, for which the survival is 2% (active).
The result for `Cc1ccnc(NC(c2cccc(O)c2)c2ccc3ccc(C)nc3c2O)c1` (centres undefined) reads 74%; that for `Cc1ccc(CNC(=O)C2CCCCN2S(=O)(=O)c2ccc(F)cc2)cc1` (centres undefined), 91%.
Consider `CCN(CC)C(=O)c1c(NC(=O)c2ccccc2F)sc2c1CCC(C(C)(C)C)C2` (centres undefined), for which the survival is -3% (active).
On to `COc1ccccc1NC(=O)CSc1ncc2c(n1)-c1cc(Cl)ccc1N(C)S2(=O)=O`, for which the survival was 73%.
To `Cc1ccc(CN2CCC(CNC(=O)Nc3ccc(Cl)cc3)C2)cc1` (centres undefined) belongs 53%.
With `CCOc1ccc(-n2c(SCC(=O)NCc3ccco3)nc3c([nH]c4ccccc43)c2=O)cc1`, the survival is 10% (active).
To `COc1ccc(F)cc1S(=O)(=O)Nc1cccc(-c2ccc(N3CCC(C)CC3)nn2)c1` belongs 129%; to `COc1ccc(S(=O)(=O)n2nc(C)c(S(=O)(=O)N3CCCCCC3)c2C)cc1C`, 55%; to `CCOC(=O)N1CCc2c(sc(NCc3sccc3C)c2C(=O)Nc2cc(Cl)ccc2OC)C1`, 80%.
In the case of `CCOc1ccc(CNC(=O)c2cc3c(s2)-c2ccccc2OC3)cc1`, the survival is 91%.
Consider `O=C(CSc1nc2ccsc2c(=O)n1Cc1ccccc1Cl)NCc1ccc(Cl)cc1`, for which the survival was 75%.
To `Cc1cccc(Nc2nc3nonc3nc2Nc2cccc(C)c2C)c1C` belongs 102%; to `COc1cccc(CNC(=O)c2ccc(NC(=O)N3CCCCc4ccccc43)cc2)c1OC`, 73%; to `COc1ccc(-c2ccnc3c(-c4ccc(F)cc4)c(C)nn23)cc1OC`, 79%.
On to `Cc1cccc(CCn2c(=O)c3ccccc3n(Cc3cccc(F)c3)c2=O)c1`, for which the survival was 82%.
To `CC1CCCN(c2nc(-c3ccccc3O)nc3ccccc23)C1` (centres undefined) belongs -3% (active); to `COc1cc2ccccc2cc1C(=O)Nc1cccc(-c2nc3cc(C)ccc3o2)c1C`, 75%; to `Cc1ccc(C(=O)N2CCN(c3cccc(Cl)c3)CC2)cc1-n1c(C)nc2cccnc21`, 84%.
To `CCn1c(CN2CCCCC2)nc2cc(NC(=O)COc3ccccc3C(C)(C)C)ccc21` belongs 122%; to `CC1CCN(S(=O)(=O)c2ccc3c(c2)N(CC(=O)N2CCN(c4ccccc4)CC2)C(=O)CO3)CC1`, 87%.
Turning to `CCCCCOc1ccccc1CN1C(=O)C(=O)c2cc(C)ccc21`, the survival was 105%.
With `COc1ccc(CCNC(=O)c2cc3c(s2)-c2c(C)cccc2OC3)c(OC)c1`, the survival was 103%.
Consider `CCOc1ccc(CNC(=O)CCn2c(=O)c3cccn3c3cccnc32)cc1`, for which the survival is 93%.
To `Cc1cn2c(=O)cc(COC(=O)c3cccc(NC(=O)C(C)Oc4ccccc4)c3)nc2s1` (centres undefined) belongs 69%; to `Cc1cccc(C(=O)n2nc(C)c(S(=O)(=O)N3CCOCC3)c2C)c1`, 89%; to `COc1ccc(-c2cccc(NS(=O)(=O)c3cc(C(F)(F)F)ccc3Cl)c2)nn1`, 59%.
As to `Cc1nn(-c2ccc(F)cc2)c(-n2cccc2)c1C(=O)NCCc1ccc(Cl)cc1`, the survival was 54%.
Turning to `Cc1c(Cl)cccc1-c1ccc(C(=O)Nc2ccc(F)cc2)o1`, the survival was -1% (active).
The result for `CCC(Oc1ccc(F)cc1)C(=O)Nc1nc(-c2ccc(F)cc2)ns1` (centres undefined) reads -1% (active).
Take `Cc1ccc(OCC(=O)Nc2ccc(S(=O)(=O)Nc3ncccn3)cc2)c(C(C)(C)C)c1`: the survival is 64%.
